# Experimental data: PubChem BioAssay AID1159580 (chemical genetic matrix, 2015)
# Several values for one entry are separate records, joined by “and”; a condition that tells them apart may be missing. Identical values can stand only once. Out of some 5,500 compounds screened, about 2,000 (36%) were called active. Not shown: some 18% with an inconclusive outcome. The list shows a part of the results. Values without a mark were called inactive. Cut-off read from the data, not from the text of the source: active = normalized growth mostly below about 0.91 (no sharp cut-off); inconclusive = no clear call, values can overlap the other calls; inactive = mostly above about 0.92.
# Experiment: chemical genetic growth profiling, strain panel (AID 1159580);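 note: tested at 20 µM; growth read once vehicle control cultures reached saturation at 30 °C; 1 = growth at the plate median or of vehicle wells; lower values mean less growth of the strain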
# Settings: S. cerevisiae deletion strains, growth OD
smiles,measurement,setting,value
CC(=O)O[C@]1(C)CC[C@@]23CC1C(C)(C)[C@@H]2CC[C@H]3C,normalized growth,"locus YAL013W, strain DEP1, hits give low values",1
same,normalized growth,"locus YAL021C, strain ccr4, hits give low values",0.985
same,normalized growth,"locus YAL026C, strain drs2, hits give low values",0.979
same,normalized growth,"locus YAL030W, strain snc1, hits give low values",0.98
same,normalized growth,"locus YBL061C, strain skt5, hits give low values",0.967
same,normalized growth,"locus YBR009C, strain hhf1, hits give low values",0.968
same,normalized growth,"locus YBR021W, strain FUR4, hits give low values",0.954
same,normalized growth,"locus YBR023C, strain chs3, hits give low values",0.961
same,normalized growth,"locus YBR171W, strain sec66, hits give low values",0.969
same,normalized growth,"locus YBR229C, strain ROT2, hits give low values",1
same,normalized growth,"locus YBR231C, strain swc5, hits give low values",0.998
same,normalized growth,"locus YBR279W, strain paf1, hits give low values",0.979
same,normalized growth,"locus YCL011C, strain gbp2, hits give low values",0.975
same,normalized growth,"locus YCL016C, strain dcc1, hits give low values",0.976
same,normalized growth,"locus YCL029C, strain bik1, hits give low values",1.03
same,normalized growth,"locus YCL061C, strain MRC1, hits give low values",0.985
same,normalized growth,"locus YCL069W, strain vba3, hits give low values",0.976
same,normalized growth,"locus YCR088W, strain abp1, hits give low values",0.978
same,normalized growth,"locus YDL005C, strain med2, hits give low values",0.967
same,normalized growth,"locus YDL035C, strain GPR1, hits give low values",0.964
same,normalized growth,"locus YDL040C, strain nat1, hits give low values",0.972
same,normalized growth,"locus YDL074C, strain BRE1, hits give low values",0.958
same,normalized growth,"locus YDL101C, strain DUN1, hits give low values",0.981
same,normalized growth,"locus YDL185W, strain tfp1, hits give low values",1.02
same,normalized growth,"locus YDL192W, strain arf1, hits give low values",0.971
same,normalized growth,"locus YDR001C, strain nth1, hits give low values",0.977
same,normalized growth,"locus YDR069C, strain doa4, hits give low values",0.974
same,normalized growth,"locus YDR101C, strain arx1, hits give low values",1.02
same,normalized growth,"locus YDR137W, strain rgp1, hits give low values",0.944
same,normalized growth,"locus YDR159W, strain sac3, hits give low values",0.986
same,normalized growth,"locus YDR162C, strain NBP2, hits give low values",0.905
same,normalized growth,"locus YDR195W, strain ref2",0.995
same,normalized growth,"locus YDR297W, strain sur2, hits give low values",0.96
same,normalized growth,"locus YDR318W, strain mcm21, hits give low values",0.972
same,normalized growth,"locus YDR334W, strain swr1, hits give low values",0.974
same,normalized growth,"locus YDR335W, strain msn5, hits give low values",0.975
same,normalized growth,"locus YDR388W, hits give low values",1.01
same,normalized growth,"locus YDR392W, strain spt3, hits give low values",0.964
same,normalized growth,"locus YDR502C, strain sam2, hits give low values",0.979
same,normalized growth,"locus YEL003W, strain gim4, hits give low values",0.977
same,normalized growth,"locus YEL037C, strain rad23, hits give low values",0.975
same,normalized growth,"locus YEL061C, strain CIN8 (second series), hits give low values",0.981
same,normalized growth,"locus YEL061C, strain CIN8, hits give low values",0.996
same,normalized growth,"locus YER015W, strain faa2, hits give low values",0.974
same,normalized growth,"locus YER016W, strain bim1, hits give low values",0.966
same,normalized growth,"locus YER110C, hits give low values",1.02
same,normalized growth,"locus YER111C, strain swi4, hits give low values",0.967
same,normalized growth,"locus YER155C, strain BEM2 (second series), hits give low values",0.974
same,normalized growth,"locus YER155C, strain BEM2, hits give low values",0.95
same,normalized growth,"locus YER167W, strain BCK2, hits give low values",0.982
same,normalized growth,"locus YFR010W, strain ubp6, hits give low values",0.994
same,normalized growth,"locus YGL078C, strain dbp3, hits give low values",1.01
same,normalized growth,"locus YGL086W, strain mad1, hits give low values",1.02
same,normalized growth,"locus YGL167C, strain pmr1, hits give low values",0.977
same,normalized growth,"locus YGL173C, strain kem1, hits give low values",0.975
same,normalized growth,"locus YGL227W, strain vid30, hits give low values",0.969
same,normalized growth,"locus YGL240W, strain doc1, hits give low values",1.01
same,normalized growth,"locus YGL248W, strain PDE1, hits give low values",0.934
same,normalized growth,"locus YGL253W, strain hxk2, hits give low values",0.981
same,normalized growth,"locus YGR078C, strain PAC10, hits give low values",0.946
same,normalized growth,"locus YGR135W, strain pre9, hits give low values",0.985
same,normalized growth,"locus YGR252W, strain gcn5, hits give low values",0.867
same,normalized growth,"locus YHR013C, strain ard1, hits give low values",0.959
same,normalized growth,"locus YHR027C, strain rpn1, hits give low values",0.986
same,normalized growth,"locus YHR030C, strain SLT2, hits give low values",0.964 and 0.917
same,normalized growth,"locus YHR079C, strain IRE1 (second series), hits give low values",1.01
same,normalized growth,"locus YHR079C, strain IRE1, hits give low values",0.951
same,normalized growth,"locus YHR094C, strain hxt1, hits give low values",1.01
same,normalized growth,"locus YHR129C, strain ARP1, hits give low values",0.978
same,normalized growth,"locus YHR142W, strain chs7, hits give low values",0.967
same,normalized growth,"locus YHR200W, strain rpn10, hits give low values",1
same,normalized growth,"locus YIL066C, strain RNR3, hits give low values",0.973
same,normalized growth,"locus YIL073C, strain SPO22, hits give low values",0.923
same,normalized growth,"locus YIL125W, strain kgd1, hits give low values",1.01
same,normalized growth,"locus YIR030C, strain dcg1, hits give low values",0.997
same,normalized growth,"locus YJL092W, strain hpr5, hits give low values",0.983
same,normalized growth,"locus YJL095W, strain BCK1 (second series), hits give low values",0.981
same,normalized growth,"locus YJL095W, strain BCK1, hits give low values",0.84 and 0.968
same,normalized growth,"locus YJL115W, strain asf1, hits give low values",0.975
same,normalized growth,"locus YJL129C, strain trk1, hits give low values",0.981
same,normalized growth,"locus YJL134W, strain LCB3, hits give low values",1.01
same,normalized growth,"locus YJL154C, strain vps35, hits give low values",0.962
same,normalized growth,"locus YJL164C, strain tpk1, hits give low values",0.978
same,normalized growth,"locus YJL166W, strain qcr8, hits give low values",0.978
same,normalized growth,"locus YJL168C, strain set2, hits give low values",1.01
same,normalized growth,"locus YJL187C, strain SWE1 (second series), hits give low values",0.97
same,normalized growth,"locus YJR043C, strain POL32, hits give low values",0.995
same,normalized growth,"locus YJR066W, strain TOR1, hits give low values",0.958
same,normalized growth,"locus YJR075W, strain HOC1, hits give low values",0.956
same,normalized growth,"locus YKL009W, strain mrt4, hits give low values",1.08
same,normalized growth,"locus YKL068W, hits give low values",0.998
same,normalized growth,"locus YKL085W, strain MDH1 (second series), hits give low values",1
same,normalized growth,"locus YKL085W, strain MDH1, hits give low values",1
same,normalized growth,"locus YKL160W, strain elf1, hits give low values",0.968
same,normalized growth,"locus YKL190W, strain CNB1, hits give low values",1
same,normalized growth,"locus YKR001C, strain vps1, hits give low values",0.98
same,normalized growth,"locus YKR026C, strain gcn3, hits give low values",0.974
same,normalized growth,"locus YKR091W, strain srl3, hits give low values",0.974
same,normalized growth,"locus YLL001W, strain dnm1, hits give low values",0.978
same,normalized growth,"locus YLL026W, hits give low values",0.971
same,normalized growth,"locus YLL041C, strain sdh2, hits give low values",0.973
same,normalized growth,"locus YLR027C, strain aat2, hits give low values",0.964
same,normalized growth,"locus YLR039C, strain RIC1, hits give low values",0.853
same,normalized growth,"locus YLR058C, strain SHM2, hits give low values",0.974
same,normalized growth,"locus YLR102C, strain apc9, hits give low values",1.01
same,normalized growth,"locus YLR113W, strain HOG1, hits give low values",0.911
same,normalized growth,"locus YLR221C, strain rsa3, hits give low values",0.977
same,normalized growth,"locus YLR258W, strain gsy2, hits give low values",0.957
same,normalized growth,"locus YLR262C, strain YPT6 (second series), hits give low values",0.987
same,normalized growth,"locus YLR262C, strain YPT6, hits give low values",0.848
same,normalized growth,"locus YLR268W, strain sec22, hits give low values",1.03
same,normalized growth,"locus YLR320W, strain mms22, hits give low values",0.981
same,normalized growth,"locus YLR330W, strain CHS5, hits give low values",1
same,normalized growth,"locus YLR342W, strain FKS1 (second series), hits give low values",1
same,normalized growth,"locus YLR342W, strain FKS1, hits give low values",0.995
same,normalized growth,"locus YLR357W, strain rsc2, hits give low values",0.989
same,normalized growth,"locus YLR370C, strain arc18, hits give low values",0.976
same,normalized growth,"locus YLR371W, strain rom2, hits give low values",1.01
same,normalized growth,"locus YLR384C, strain iki3, hits give low values",0.977
same,normalized growth,"locus YLR418C, strain cdc73, hits give low values",0.864
same,normalized growth,"locus YML016C, strain PPZ1, hits give low values",1
same,normalized growth,"locus YML032C, strain rad52, hits give low values",0.965
same,normalized growth,"locus YML120C, strain ndi1, hits give low values",0.976
same,normalized growth,"locus YML124C, strain tub3, hits give low values",0.999
same,normalized growth,"locus YMR058W, strain fet3, hits give low values",0.968
same,normalized growth,"locus YMR078C, strain ctf18, hits give low values",1.01
same,normalized growth,"locus YMR125W, strain sto1, hits give low values",0.966
same,normalized growth,"locus YMR129W, hits give low values",0.973
same,normalized growth,"locus YMR205C, strain PFK2, hits give low values",0.933
same,normalized growth,"locus YMR223W, strain ubp8, hits give low values",0.959
same,normalized growth,"locus YMR231W, strain pep5, hits give low values",0.976
same,normalized growth,"locus YMR263W, strain SAP30, hits give low values",0.983
same,normalized growth,"locus YMR307W, strain GAS1, hits give low values",0.74
same,normalized growth,"locus YNL067W, strain RPL9B, hits give low values",0.969
same,normalized growth,"locus YNL071W, strain lat1, hits give low values",0.982
same,normalized growth,"locus YNL183C, strain NPR1, hits give low values",0.961
same,normalized growth,"locus YNL209W, strain ssb2, hits give low values",0.983
same,normalized growth,"locus YNL233W, strain BNI4, hits give low values",0.933
same,normalized growth,"locus YNL248C, strain rpa49, hits give low values",0.978
same,normalized growth,"locus YNL250W, strain rad50, hits give low values",1.01
same,normalized growth,"locus YNL271C, strain bni1, hits give low values",1.01
same,normalized growth,"locus YNL298W, strain CLA4, hits give low values",1.03
same,normalized growth,"locus YNL307C, strain MCK1, hits give low values",1.01
same,normalized growth,"locus YNL322C, strain KRE1 (second series), hits give low values",0.952
same,normalized growth,"locus YNR049C, strain mso1, hits give low values",0.995
same,normalized growth,"locus YNR052C, strain pop2, hits give low values",0.986
same,normalized growth,"locus YOL012C, strain htz1",0.829
same,normalized growth,"locus YOL147C, strain pex11, hits give low values",1
same,normalized growth,"locus YOR001W, strain rrp6, hits give low values",0.996
same,normalized growth,"locus YOR061W, strain CKA2, hits give low values",1
same,normalized growth,"locus YOR069W, strain VPS5, hits give low values",1
same,normalized growth,"locus YOR070C, strain gyp1, hits give low values",0.993
same,normalized growth,"locus YOR080W, strain dia2, hits give low values",0.967
same,normalized growth,"locus YOR083W, strain WHI5, hits give low values",0.979
same,normalized growth,"locus YOR106W, strain vam3, hits give low values",0.979
same,normalized growth,"locus YOR136W, strain idh2, hits give low values",1.02
same,normalized growth,"locus YOR144C, strain elg1, hits give low values",1.01
same,normalized growth,"locus YOR184W, strain ser1, hits give low values",0.846 (active)
same,normalized growth,"locus YOR231W, strain MKK1, hits give low values",0.958
same,normalized growth,"locus YOR265W, strain rbl2, hits give low values",0.999
same,normalized growth,"locus YOR270C, strain vph1, hits give low values",0.897
same,normalized growth,"locus YOR290C, strain snf2, hits give low values",0.947
same,normalized growth,"locus YOR316C, strain cot1, hits give low values",1
same,normalized growth,"locus YPL051W, strain arl3, hits give low values",0.976
same,normalized growth,"locus YPL055C, strain LGE1, hits give low values",0.937
same,normalized growth,"locus YPL078C, strain atp4, hits give low values",0.999
same,normalized growth,"locus YPL106C, strain sse1, hits give low values",0.969
same,normalized growth,"locus YPL240C, strain hsp82, hits give low values",0.982
same,normalized growth,"locus YPL256C, strain CLN2, hits give low values",0.991
same,normalized growth,"locus YPR119W, strain clb2, hits give low values",1.01
same,normalized growth,"locus YPR141C, strain kar3, hits give low values",1
same,normalized growth,"locus YPR163C, strain tif3, hits give low values",1.02
same,normalized growth,"locus YPR167C, strain met16, hits give low values",0.98
same,normalized growth,"strain wtn01, hits give low values",1.04
